# Measured values from article PMC5540273 (PLoS ONE, 2017).
# How the values were obtained:
# Conditions in all cases: concentration: 1 μM, replicates: in singlicate; n = 1
# AXL = system: AXL
# BIKE = system: T1, BIKE
# T1 construct: gene BMP2K
# BLK = system: BLK
# BMPR1A = system: BMPR1A
# BMPR1B = system: BMPR1B
# BMPR2 = system: BMPR2
# BMX = system: BMX
# BRAF = system: BRAF
# BRK = system: T2, BRK
# T2 construct: gene PTK6
# BRSK1 = system: BRSK1
# BRSK2 = system: BRSK2
# BTK = system: BTK
# BUB1 = system: BUB1
# CAMK1B = system: CAMK1B
# CAMK1D = system: CAMK1D
# CAMK1G = system: CAMK1G
# CAMK1 = system: CAMK1
# CAMK2A = system: CAMK2A
# CAMK2B = system: CAMK2B
# CAMK2D = system: CAMK2D
# 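Also: KINOMEscan kinase panel screen.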
Structure (SMILES),%Inh (AXL),%Inh (BIKE),%Inh (BLK),%Inh (BMPR1A),%Inh (BMPR1B),%Inh (BMPR2),%Inh (BMX),%Inh (BRAF),%Inh (BRK),%Inh (BRSK1),%Inh (BRSK2),%Inh (BTK),%Inh (BUB1),%Inh (CAMK1B),%Inh (CAMK1D),%Inh (CAMK1G),%Inh (CAMK1),%Inh (CAMK2A),%Inh (CAMK2B),%Inh (CAMK2D)
COc1cccc(-n2cnc3c(N)ncnc32)c1 [SKF-97416],0%,0%,0%,17%,24%,57%,0%,18%,0%,16%,6%,0%,57%,20%,11%,0%,16%,0%,0%,12%
CCn1c(-c2nonc2N)nc2ccccc21 [SB-693162/GW549034],25%,6%,21%,0%,34%,40%,0%,15%,0%,46%,4%,29%,0%,8%,20%,0%,17%,5%,0%,0%
Cc1cccc(-c2nc(Nc3ccc4c(cnn4C)c3)c3ccccc3n2)n1 [GW876731],25%,0%,0%,1%,0%,1%,7%,0%,0%,0%,2%,0%,34%,0%,0%,0%,10%,0%,8%,2%
COc1ccc(Nc2nccc(N3CCC(NS(=O)(=O)c4ccc(NC(C)=O)cc4)C3)n2)cc1 (stereo not drawn) [GSK1379729],23%,18%,26%,21%,3%,0%,12%,16%,18%,2%,0%,26%,37%,31%,19%,0%,18%,0%,0%,0%
Cc1ccccc1COc1cc(-n2cnc3cc(Cl)ccc32)sc1C(N)=O [GW813349],2%,20%,18%,0%,12%,26%,1%,6%,0%,0%,2%,18%,0%,0%,5%,0%,0%,0%,0%,0%
COc1cc(Nc2nccc(N3CCC(NC(=O)C4COc5ccccc5O4)C3)n2)cc(OC)c1OC (stereo not drawn) [GSK1379761],17%,57%,16%,0%,0%,26%,16%,0%,2%,9%,0%,53%,53%,25%,8%,8%,21%,8%,0%,9%
Cc1nnc(-c2ccc(C)c(-c3ccc(C(=O)O)cc3)c2)o1 [GW608005],0%,0%,31%,0%,0%,0%,0%,0%,0%,2%,8%,0%,17%,8%,4%,0%,2%,0%,0%,0%
CCC(=O)c1c(-c2ccccc2)c2cc(Cl)ccc2c(=O)n1Cc1cc(S(C)(=O)=O)n(CC(N)=O)n1,2%,0%,5%,0%,0%,0%,16%,0%,0%,0%,0%,0%,0%,0%,21%,0%,3%,0%,0%,0%
Nc1nccc2scc(-c3ccc4c(c3)CCN4C(=O)Cc3ccccc3)c12 [GSK2576924],36%,8%,1%,0%,0%,2%,19%,0%,43%,0%,0%,0%,0%,33%,10%,0%,9%,10%,2%,4%
COc1cc2ncn(-c3cc(OCc4ccc(S(C)(=O)=O)cc4)c(C(N)=O)s3)c2cc1OC [GW869979],31%,0%,46%,11%,30%,8%,6%,6%,0%,4%,0%,0%,28%,0%,0%,0%,0%,3%,6%,0%
COc1ccc(-n2cnc3c(N)ncnc32)cc1 [SKF-97236],22%,55%,16%,34%,0%,0%,0%,5%,0%,2%,14%,8%,4%,25%,10%,0%,5%,0%,0%,0%
COc1cc(OC)cc(-c2cc3cnc(N)nc3nc2NC(=O)NC(C)(C)C)c1,0%,0%,8%,54%,0%,0%,0%,10%,0%,0%,6%,0%,0%,0%,0%,0%,0%,0%,0%,4%
COC(=O)c1c(-c2ccccc2)c2cc(Br)ccc2c(=O)n1Cc1ccc(S(C)(=O)=O)cc1,7%,0%,9%,0%,19%,3%,17%,57%,0%,29%,0%,47%,15%,0%,26%,21%,42%,21%,6%,18%
CCC(=O)c1c(-c2ccccc2)c2cc(Cl)ccc2c(=O)n1Cc1ccc(C(=O)O)cc1,0%,0%,0%,0%,0%,4%,0%,48%,0%,0%,0%,0%,0%,0%,0%,0%,0%,0%,0%,0%
COc1cc2ncn(-c3cc(OCc4ccncc4Br)c(C(N)=O)s3)c2cc1OC [GW854278],30%,39%,11%,8%,6%,13%,10%,2%,6%,25%,20%,0%,0%,0%,0%,7%,0%,37%,46%,17%
Cl.c1ccc(Cn2cnc3cc(Nc4ncnc5ccccc45)ccc32)cc1 [GW272142],0%,34%,0%,0%,0%,0%,6%,0%,11%,4%,0%,0%,38%,31%,0%,0%,0%,0%,0%,15%
COc1cc2ncn(-c3cc(OCCCc4ccccc4)c(C(N)=O)s3)c2cc1OC [GSK205189],13%,36%,12%,0%,0%,0%,11%,0%,1%,1%,3%,0%,20%,0%,16%,24%,14%,0%,0%,16%
CCc1nc(-c2cccc(C)c2)c(-c2ccncc2)s1,0%,3%,0%,0%,0%,0%,0%,50%,7%,0%,0%,0%,35%,9%,23%,0%,8%,0%,0%,0%
CCC(=O)c1c(-c2ccccc2)c2cc(Cl)ccc2c(=O)n1Cc1cc(S(C)(=O)=O)n(CCC(C)(C)O)n1,10%,21%,12%,0%,6%,9%,33%,1%,7%,11%,0%,23%,14%,0%,0%,33%,7%,15%,0%,24%
COc1ccc(CNC(=O)NC2CCN(c3ccnc(Nc4ccc(F)cc4)n3)C2)cc1 (stereo not drawn) [GSK1379706],10%,0%,3%,6%,0%,22%,26%,3%,21%,0%,3%,18%,50%,0%,4%,8%,5%,0%,0%,18%
O=c1cc(N2CCOCC2)nc2n(Cc3ccc(F)c(Cl)c3)ccn12 [GSK2297099],0%,0%,13%,0%,0%,0%,5%,8%,0%,0%,0%,0%,0%,32%,9%,11%,17%,0%,0%,23%

Structure (SMILES),%Inh (AXL),%Inh (BIKE),%Inh (BLK),%Inh (BMPR1A),%Inh (BMPR1B),%Inh (BMPR2),%Inh (BMX),%Inh (BRAF),%Inh (BRK),%Inh (BRSK1),%Inh (BRSK2),%Inh (BTK),%Inh (BUB1),%Inh (CAMK1B),%Inh (CAMK1D),%Inh (CAMK1G),%Inh (CAMK1),%Inh (CAMK2A),%Inh (CAMK2B),%Inh (CAMK2D)
COc1ccc(-c2cc3c(C)nc(N)nc3n([C@H]3CC[C@H](OCCO)CC3)c2=O)cn1,0%,22%,2%,5%,1%,0%,0%,0%,0%,28%,0%,0%,0%,7%,0%,0%,0%,0%,0%,0%
CCCNC(=O)Nc1ccc(Oc2ncnc3ccn(C)c23)cc1,0%,0%,14%,10%,0%,16%,0%,0%,0%,0%,8%,0%,0%,0%,0%,19%,13%,0%,1%,11%
CN1C(=O)C(Nc2cc(Cl)c(O)c(Cl)c2)=C(c2ccc(Cl)cc2)C1=O [SB-404321],27%,0%,0%,0%,0%,1%,13%,0%,0%,0%,0%,0%,12%,25%,0%,0%,0%,0%,0%,0%
O=C1NC(=O)C(c2ccccc2)=C1Nc1cccc(O)c1 [SB-390534],27%,4%,6%,2%,0%,10%,15%,0%,0%,2%,0%,0%,0%,0%,0%,0%,0%,17%,0%,62%
Cc1nnc(-c2ccc3ncn(-c4ccc(S(C)=O)cc4)c3c2)o1 (stereo not drawn),4%,0%,0%,19%,0%,0%,12%,0%,19%,0%,0%,0%,0%,13%,0%,2%,11%,0%,0%,4%
Cc1nc(N(C)[C@H]2CN(C(=O)CC#N)CC[C@H]2C)c2cc[nH]c2n1,9%,0%,18%,0%,10%,8%,0%,0%,0%,0%,0%,0%,0%,0%,15%,1%,22%,0%,5%,0%
CCCC(=O)Nc1n[nH]c2ncc(-c3cccc4ccccc34)cc12 [SB-642057],18%,28%,0%,12%,5%,0%,0%,0%,0%,0%,0%,0%,35%,7%,14%,11%,0%,0%,0%,14%
Cc1cccc(-c2cc(-c3c[nH]nc3-c3ccccn3)ccn2)c1 [GW679395],0%,0%,32%,0%,2%,1%,0%,8%,4%,0%,0%,0%,28%,5%,10%,0%,7%,0%,0%,5%
COC(=O)c1c(-c2ccccc2)c2cc(C)ccc2c(=O)n1Cc1ccccc1,0%,0%,0%,0%,0%,0%,19%,79%,0%,0%,0%,0%,0%,0%,19%,12%,21%,0%,0%,0%
CCc1ccc(-c2ccc3c(c2)-c2nn(C)cc2S(=O)(=O)N3C)cc1,8%,0%,0%,0%,0%,0%,0%,32%,0%,0%,11%,13%,0%,0%,5%,16%,2%,9%,19%,25%
Fc1cccc(CSc2nnc(-c3ccc4c(c3)CCO4)o2)c1,0%,0%,0%,1%,5%,0%,0%,7%,2%,0%,0%,33%,25%,0%,0%,2%,6%,16%,24%,0%
Nc1ncnc2c1ncn2-c1cccc(F)c1 [SKF-97560],13%,0%,0%,0%,29%,26%,24%,24%,0%,0%,5%,22%,39%,0%,0%,0%,0%,0%,3%,0%
Cc1c(Cn2c(C)nn3c(=O)cc(N4CCO[C@H](C)C4)nc23)cccc1C(F)(F)F [GSK2373690],0%,31%,10%,15%,0%,0%,21%,0%,32%,7%,0%,0%,0%,0%,7%,0%,7%,0%,0%,0%
O=C(NCCNc1ccnc(Nc2ccc(F)cc2)n1)Nc1ccc2c(c1)OCO2 [GSK1379882],0%,17%,7%,0%,10%,0%,7%,0%,0%,11%,0%,0%,18%,0%,9%,0%,20%,0%,0%,4%
COc1cccc(C2=C(Nc3cccc(C(=O)O)c3)C(=O)NC2=O)c1 [SB-390770],0%,15%,1%,12%,0%,10%,14%,0%,7%,0%,17%,0%,8%,30%,0%,33%,3%,22%,33%,0%
COC(=O)c1c(-c2ccccc2)c2cc(Br)ccc2c(=O)n1Cc1ccc(NC(=O)CCC(=O)O)cc1,0%,0%,4%,0%,6%,7%,2%,42%,0%,0%,0%,38%,20%,38%,12%,9%,12%,0%,0%,3%
CN1C(=O)C(Nc2ccccc2)=C(c2ccccc2)C1=O [SB-300079],0%,0%,23%,12%,0%,14%,0%,9%,0%,0%,0%,0%,32%,0%,0%,0%,0%,0%,0%,0%
O=C(Nc1n[nH]c2nc(-c3ccccc3)c(Cl)cc12)C1CC1 [SB-734909],0%,21%,0%,9%,27%,0%,1%,62%,0%,70%,51%,0%,0%,0%,0%,0%,0%,0%,0%,0%
O=C(Nc1n[nH]c2nc(-c3ccccc3)c(Br)cc12)C1CC1 [SB-708998],0%,28%,8%,16%,0%,0%,7%,31%,0%,60%,32%,0%,11%,26%,4%,0%,4%,0%,0%,4%
Nc1nc(N)c2nc(-c3ccccc3)[nH]c2n1 [SKF-12778],19%,3%,0%,0%,0%,7%,0%,1%,16%,0%,0%,0%,23%,18%,0%,0%,0%,0%,0%,0%
COc1cc2nccc(Nc3cccc(Oc4ccccc4)c3)c2cc1OC.Cl [GW284543],0%,1%,69%,0%,0%,0%,0%,0%,60%,0%,1%,24%,38%,28%,0%,0%,2%,0%,0%,6%
